Assay outcomes: PubChem BioAssay, National Center for Advancing Translational Sciences (NCATS)
AmpC no deterg – blocks E. coli AmpC beta-lactamase in detergent-free assay | P00811 | AmpC nitrocefin hydrolysis, absorbance 480 nm, 0.0001% Triton | Potency, µM (top dose mostly 57.1 µM), most hits filed as inhibitors | actives 0.52% (n = 330,000); note: nearly all actives have a fitted effect of over 20% in size
Target sequence (P00811 whole entry, looked up): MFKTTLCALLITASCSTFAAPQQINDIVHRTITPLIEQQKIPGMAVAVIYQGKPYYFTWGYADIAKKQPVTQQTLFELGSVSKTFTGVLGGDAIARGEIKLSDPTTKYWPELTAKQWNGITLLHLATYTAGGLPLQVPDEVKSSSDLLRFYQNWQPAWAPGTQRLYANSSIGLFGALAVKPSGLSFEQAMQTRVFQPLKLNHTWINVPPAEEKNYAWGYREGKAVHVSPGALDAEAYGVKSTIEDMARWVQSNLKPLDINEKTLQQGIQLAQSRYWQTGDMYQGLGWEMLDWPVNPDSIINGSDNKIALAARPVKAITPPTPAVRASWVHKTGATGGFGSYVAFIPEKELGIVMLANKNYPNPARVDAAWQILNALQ
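20 mM phosphate pH 7.0 + 0.01% (detergent screen) or 0.0001% Triton X-100; 5.3 nM AmpC reagent; cpd preinc 15 min RT; nitrocefin (800 uM stock) to start; A480 q20 s × 4 min; Activity was normalised to no-enzyme and no-compound control wells.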
FMDV antiviral – blocks foot and mouth disease virus; FMDV antiviral cell-based qHTS; actives 1.2% (n = 410,000); AID 1159524; Potency, µM (titrated, usually from 57.9 µM), most hits filed as inhibitors; calls by dose curve; tested in HEK293T cells; note: read-out not given here; nearly all actives have a fitted effect of over 45% in size
HCMV inh – inhibitors of human cytomegalovirus. actives 4.5% (n = 410,000). activity change, negative = inhibition, % at 57.5 µM. AID 1259415. HFF cells, HCMV-luciferase reporter, 72 h; active compounds read low; in the data active = activity change below about -60%; inconclusive = no clear call, values can overlap the other calls; inactive = above about -39%
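After 16 h attachment at 37C, HFF cells received test compound and HCMV-luciferase (1 PFU/cell); reporter luminescence read 72 h later, data normalized against buffer-only and known inhibitor Salinomycin.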
AmpC inh detg – blocks E. coli AmpC beta-lactamase in detergent assay. P00811. Potency, µM (doses to about 114 µM), hits mostly inhibitors. AmpC hydrolysis of nitrocefin, absorbance 480 nm, 0.01% Triton. actives 0.041% (n = 370,000); note: nearly all actives have a fitted effect of over 25% in size
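AmpC (5.3 nM in the dispensed reagent) in 20 mM phosphate pH 7.0 with 0.01% (detergent screen) or 0.0001% Triton X-100 was preincubated with compounds for 15 min at room temperature. Nitrocefin was then added from an 800 uM solution, and hydrolysis was followed at 480 nm.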
HCV inh – blocks hepatitis C virus. Potency, µM (top dose mostly 41.8 µM), usual class: inhibitors. AID 651820. actives 3.4% (n = 340,000). Huh7.5.1 HCVcc-Cre infection, luciferase reporter, 44 h
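Infectious HCV cell culture screen: compound-treated cells (1,000/well, pre-plated 4 h) are infected with HCVcc-Cre at roughly 0.5 moi and grown 44 h. Infection is quantified by luciferase signal after 15 min substrate incubation at room temperature.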
Each line names hits and unclear results; the compound was inactive in the other large screens; ! = not confirmed by another sample. Sampled rows, rich in hits. Any-hit rate of the full collection: about 7.3%. Unless noted, calls come from the whole dose curve; as a rule, active = well fitted curve in the direction sought with a large enough effect; inconclusive = small, poorly fitted or top-dose-only effect, or another doubt; inactive = no such curve, though single readings can be large; an effect the other way counts as inactive or inconclusive.

COc1cc(OC)c2c(-c3cccc(-c4ccc(N(C)C)cc4)c3)cc(=O)oc2c1	HCMV inh -72.6, HCV inh inconclusive (no result: AmpC inh detg)
COC(=O)c1ccc(NC(=O)CCc2c(C)nn(-c3ccc(N4CCCCC4)nn3)c2C)cc1	none (no result: AmpC no deterg, HCV inh)
O=S(=O)(c1ccc(Cl)cc1)c1nnn2c1nc(NC1CCCCC1)c1sccc12	FMDV antiviral inconclusive (no result: AmpC no deterg, HCV inh)
O=C(Nc1ccccc1)Nc1ccc(Cl)c([N+](=O)[O-])c1	HCMV inh inconclusive, HCV inh 13µM
CC(=O)c1cccc(NCC(=O)Nc2cccc(S(=O)(=O)N3CCCCC3)c2)c1	HCV inh inconclusive
COc1ccc2c3c(n(C)c2c1)[C@@H](CO)N(C)CC31CN(C(=O)CN2CCOCC2)C1	none (no result: AmpC no deterg, FMDV antiviral, AmpC inh detg, HCV inh)
Cc1c(C(=O)NCc2ccc(Cl)cc2)oc2ccc3c(c12)C(=O)CC(C)(C)O3	none (no result: AmpC no deterg, HCV inh)
Nc1c(N(Cc2ccccc2)C(=O)COc2ccc([N+](=O)[O-])cc2)c(=O)[nH]c(=O)n1Cc1ccccc1	HCMV inh -97, HCV inh inconclusive (no result: AmpC no deterg, AmpC inh detg)
CCCSc1ncc(Cl)c(C(=O)Nc2ccc(S(=O)(=O)N3CC(C)OC(C)C3)cc2)n1 (stereo not drawn)	HCMV inh -68, HCV inh 10µM
NC(=O)CC(NC(=O)Cc1ccc(Br)cc1)c1ccc(NC2CCN(Cc3ccccc3)CC2)c([N+](=O)[O-])c1 (stereo not drawn)	HCMV inh -93
Cc1ccc(NC(=O)c2nc(S(=O)(=O)Cc3ccccc3C)ncc2Cl)cc1C	FMDV antiviral 40µM, HCMV inh -98, HCV inh inconclusive
COCCN(C(=O)c1ccccc1Oc1ccccc1)c1c(N)n(CC(C)C)c(=O)[nH]c1=O	none
Cc1cccc(NC(=O)c2ccc(CNS(=O)(=O)c3ccc4c(c3)C(C)(C)C(=O)N4C)cc2)c1	FMDV antiviral 35µM (no result: AmpC no deterg, HCV inh)
CCOC(=O)C1=CCN(S(=O)(=O)c2ccc(F)cc2)C1c1ccc(Cl)cc1 (stereo not drawn)	none (no result: AmpC no deterg, FMDV antiviral, AmpC inh detg, HCV inh)
CN(C)S(=O)(=O)c1cccc(COC(=O)c2cc([N+](=O)[O-])ccc2N2CCOCC2)c1	FMDV antiviral inconclusive, HCV inh 13µM
Cc1ccc(OCC(=O)Nc2c(C)nn(-c3ccccc3)c2C)c(Br)c1	FMDV antiviral 39.8µM, HCV inh inconclusive
O=C(NCCN1C(=O)S/C(=C\c2ccc(F)cc2)C1=O)c1cccc(S(=O)(=O)N2CCOCC2)c1	AmpC inh detg inconclusive, HCV inh 10µM
CC(C)C(N)c1csc(NC(=O)Nc2cccc(Cl)c2)n1 (stereo not drawn)	none (no result: AmpC no deterg, AmpC inh detg, HCV inh)
COCCOC(=O)c1[nH]c2c(c1C)C(=O)CC(c1ccc(F)cc1)C2 (stereo not drawn)	HCV inh inconclusive
Cc1ccc(OCC(=O)Nc2ccc3c(c2)nc(CCN2CCN(C)CC2)n3C)cc1	none
COc1cccc(-c2cc(C(=O)Nc3ccc(OC)cc3OC)no2)c1	none (no result: AmpC no deterg, HCV inh)
Cc1ccc(NCc2cccn2-c2nnc(N3CCC(C(=O)NCc4ccc(F)cc4)CC3)s2)cc1	HCMV inh -78 (no result: AmpC no deterg, HCV inh)
CCN(CC)CCn1c2c(c(SCC(=O)Nc3cc(C)on3)nc1=O)CCCC2	none
COc1ccc(Cc2nc(-c3ccc(-n4cccc4)cc3)no2)cc1OC	AmpC no deterg 8.91µM, FMDV antiviral inconclusive, HCMV inh inconclusive, HCV inh 10µM
S=C(NCCN(C1CCCCC1)C1CCCC1)Nc1cccc(Cl)c1	HCMV inh -85, HCV inh 13µM
CCCCN1CC(COCc2ccccc2)Oc2cccc(Sc3ccc(OC)c(OC)c3)c2S1(=O)=O (stereo not drawn)	none (no result: AmpC no deterg, FMDV antiviral, AmpC inh detg, HCV inh)
CCOC(=O)[C@]12Cc3cc(C)ccc3[C@H]1N(Cc1ccccc1)C(=O)c1cc(F)c(F)cc12	FMDV antiviral 11.2µM, HCMV inh -108.7 (no result: AmpC no deterg, AmpC inh detg, HCV inh)
CCOC(=O)c1ccc(NC(=O)CSc2nc3ccccc3c(=O)n2CCNC(C)=O)cc1	none (no result: AmpC no deterg, HCV inh)
Cc1ccc(CN2CCCC(C(=O)N3CCCC3)C2)cc1 (stereo not drawn)	none
CCC(=O)NC(c1cc(Cl)c2cccnc2c1O)C(C)C (stereo not drawn)	HCMV inh -96 (no result: HCV inh)
C=CCOC(=O)c1[nH]c2c(c1C)C(=O)CC(c1cc(OC)c(OC)c(OC)c1)C2 (stereo not drawn)	FMDV antiviral 11µM, HCV inh inconclusive (no result: HCMV inh)
Cc1nc(-c2cccc(CN(C)C(=O)Oc3ccc([N+](=O)[O-])cc3)c2)no1	FMDV antiviral inconclusive (no result: AmpC no deterg, AmpC inh detg, HCV inh)
CCN(CC)CC(O)COc1ccc2c(c1)OCO2 (stereo not drawn)	HCMV inh -98.3
CCCNC(=O)C[C@H]1C[C@H]2c3cc(NC(=O)Nc4ccc(F)cc4)ccc3O[C@H]2[C@@H](CO)O1	none (no result: AmpC no deterg, AmpC inh detg, HCV inh)
COc1ccccc1OCC(O)Cn1c(=N)n(CCN2CCCCC2)c2ccccc21 (stereo not drawn)	HCMV inh inconclusive, AmpC inh detg inconclusive, HCV inh 2.51µM
O=C(N/N=C/c1cccc(Oc2ccccc2)c1)c1ccccc1Br	HCMV inh -91, HCV inh 11µM (no result: FMDV antiviral)
COc1ccc2[nH]c(=O)c(CN(CCO)S(=O)(=O)c3ccc(C)cc3)cc2c1	none
CCN(CC)CCOC(=O)c1ccc(NC(=O)C(C)NC(=O)C23CC4CC(CC(C4)C2)C3)cc1 (stereo not drawn)	HCMV inh -64
Cn1c(SCc2ccccc2)nc(N)c(N=O)c1=O	FMDV antiviral inconclusive, HCV inh inconclusive (no result: AmpC no deterg, AmpC inh detg)
O=C(C[n+]1cccc2ccccc21)c1ccccc1	none
CC(=O)Nc1ccc(S(=O)(=O)N(C#N)c2nc(N(C)C)nc(N(C)C)n2)cc1	AmpC inh detg inconclusive
CCOc1ccc(N(CC(=O)NN=C2CCN(C)CC2)S(=O)(=O)c2ccc(Br)cc2)cc1	none (no result: HCV inh)
CC1CCN(CC(=O)c2ccc3c(c2)OCCO3)CC1	HCMV inh -60.6
O=C(c1ccc(Br)cc1)c1cc([N+](=O)[O-])ccc1N1CCCCC1	HCMV inh -91.1, HCV inh inconclusive
FC(F)(F)c1cccc(N2CCN(C(=S)NC3CCCCC3)CC2)c1	FMDV antiviral inconclusive, HCMV inh inconclusive, HCV inh inconclusive
CCN(CC(=O)Nc1ccc(OC)cc1)C(=O)c1ccc(N2C(=O)CCC2=O)cc1	none
CCNC(=O)Oc1ccc(-c2csnn2)cc1	FMDV antiviral 32µM
O=C(Nc1ccc(N2CCOCC2)cc1)c1cccc(S(=O)(=O)N2CCCC2)c1	HCV inh 6.31µM (no result: HCMV inh)
COc1ccc(C2=NN(C(=S)Nc3ccccc3)C(c3ccccc3)C2)cc1 (stereo not drawn)	AmpC no deterg 25µM
COc1ccc(C(=O)OCc2csc(C)n2)c(O)c1	AmpC inh detg inconclusive
COc1ccc(-n2nc3c(N4CCC(C(=O)NCc5cccc(F)c5)CC4)nnc(C)c3c2C)cc1	none (no result: AmpC no deterg, HCV inh)
COc1ccc(/C=N\NC(=O)c2ccc(F)cc2)cc1COc1cc(F)ccc1[N+](=O)[O-]	FMDV antiviral 25.1µM, HCV inh 10µM
